About 2,000 (36%) of roughly 5,500 compounds were called active. Roughly 18% stayed inconclusive and do not appear here. Cut-off read from the data, not from the text of the source: active = normalized growth mostly below about 0.91 (no sharp cut-off); inconclusive = no clear call, values can overlap the other calls; inactive = mostly above about 0.92. Some of the results follow.
Experiment: chemical genetic growth profiling, strain panel (AID 1159580);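 note: tested at 20 µM; growth read once vehicle control cultures reached saturation at 30 °C; 1 = growth at the plate median or of vehicle wells; lower values mean less growth of the strain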
Conditions: S. cerevisiae deletion strains, growth OD

Measured: normalized growth

COc1ccc(-c2cc(=O)c3c(O)cc(OC)cc3o2)cc1
inactive: locus YHR030C, strain SLT2, active compounds read low 0.924 | locus YHR079C, strain IRE1, active compounds read low 0.925 | locus YJL095W, strain BCK1, active compounds read low 0.931 | locus YJR066W, strain TOR1, active compounds read low 0.874 | locus YLR113W, strain HOG1, active compounds read low 0.905 | locus YNL183C, strain NPR1, active compounds read low 0.887 | locus YOR231W, strain MKK1, active compounds read low 0.919 | locus YPL256C, strain CLN2, active compounds read low 0.94
